Only a selection was taken, and hits are over-represented in it overall.
Epigenetic mod: qHTS Assay for Epigenetic Modulators; AID 597, 2007; Potency, µM (top dose mostly 46.1 µM), without a hit: at the top dose GFP derepression (activation); actives 0.09% (n = 68,000); mouse C127i GFP locus derepression, cytometry, 30 h; further: % of control where 0% means no effect
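Derepression screen: silenced CMV-GFP reporter in murine C127i cells, 30 h compound incubation at 37 C, washed cells imaged by laser-scanning cytometer to enumerate GFP-expressing objects of 20 to 120 um.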
CRE-bla Fsk: Cell signaling CRE-BLA (Fsk stim); CHO CRE-bla reporter (cAMP response element driving beta-lactamase), forskolin EC10, beta-lactamase ratio; Potency, µM (titrated, usually from 38.2 µM), for inactives: at the highest dose activity change, negative = inhibition, hits mostly activators; actives 2.5% (n = 71,000); active means well fitted activation curve with a large enough effect in the signal ratio, with a control signal flat, not every such curve was filed as active; inconclusive means small, poorly fitted or top-dose-only effect, or effect the other way, or a change in a side signal; the % refers to the signal ratio; further: potency means the concentration at half of the fitted maximal effect; % of control where 0% means no effect
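Cells were plated overnight at 37 °C, exposed to compound titrations plus EC10 NKH 477 for 3 h, then given CCF4 dye for 2 h at room temperature. Blue/green (460/530 nm) ratio was converted to %Activity and AC50 values calculated.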
IkB signaling: IkB Signaling | ABC-DLBCL IkBa-CBG/CBR dual luciferase ratio, 4 h; response scale: scaled: untreated 0%, proteasome inhibitor 100% | Potency, µM (titrated, usually from 57.1 µM), without a hit: top-dose IkBa stabilization activation | actives 0.04% (n = 110,000) | AID 445, 2006; active means well fitted curve in the direction sought with a large enough effect in the signal ratio, not every such curve was filed as active; inconclusive means small, poorly fitted or top-dose-only effect, or a change in a side signal; the % refers to the signal ratio;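 further: potency means the concentration at half of the fitted maximal effect; the direction sought is a rising ratio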
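In this assay, an IκBα–CBG68 fusion accumulates when IKK-driven degradation is blocked; native CBR normalizes for cell number. OCI-Ly3 cells were treated 4 h with compound and doxycycline, then green and red light read after Chroma-Glo addition.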
HBB splicing: qHTS Assay for Modulators of Hemoglobin Beta Chain Splicing | actives 0.06% (n = 65,000) | HBB splicing reporter cell assay, activation; EGFP reporter with mutant IVS2-654 intron; response scale: normalised to 500 nM splice-correcting PNA | Potency, µM (doses to about 46.1 µM), without a hit: top-dose activation, most hits filed as activators | AID 925, 2007; further: potency means the concentration at half of the fitted maximal effect; 0% is about no effect
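Compounds were applied for 2 days to HeLa EGFP-654 cells, 500/well in Optimem with 2% FCS. The reporter's EGFP is disrupted by mis-splicing of beta-globin intron IVS2-654. Readout: summed well GFP fluorescence from 488 nm laser scanning; reference was 500 nM antisense […] 654 PNA.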
ERK AVP block: qHTS Assay for Inhibitors of the ERK Signaling Pathway using a Homogeneous Screening Assay; HEK293-V1b, vasopressin-stimulated pERK AlphaScreen; Potency, µM (series often up to 57.5 µM), for inactives: at the top dose activity, negative = inhibition, most hits filed as inhibitors; actives 0.99% (n = 72,000); AID 995, 2007; further: potency means the concentration at half of the fitted maximal effect; on the % scale 0 is the no-effect control and ±100 the full control effect; nearly all actives have a fitted effect of over 55% in size
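HEK293 cells stably expressing V1b receptor, preincubated 30 min at 37 °C with compound, then stimulated 5 min with 25 nM vasopressin. Phospho-ERK by AlphaScreen SureFire after 5 h RT; normalized to DMSO and vasopressin; AC50 by Hill fit.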
CHO via 24h: Cell Viability - CRE-beta lactamase CHO cell - 24 hr assay; CRE-bla CHO viability, ATP luminescence, 24 h; activity, negative = viability loss, % at 46.1 µM; 120 tested, under 10 active; shares compounds with CRE-bla Fsk
CHO tox 40h: Cell Viability - CRE-beta lactamase CHO cell - 40 hr assay. shares compounds with CRE-bla Fsk. CRE-bla CHO viability, ATP luminescence, 40 h. Potency, µM, inactives show max response, usual class: inhibitors. 120 tested, under 10 active
CREB luc CRC: Confirmation Concentration-Response Assay for Cell signaling CRE-BLA (Fsk stim) - HEK293 CREB Luciferase | shares compounds with CRE-bla Fsk | HEK293 CRE-luc2P, NKH477 EC10 potentiation, luminescence, 4 h | Potency, µM (highest dose often 38.3 µM), inactives show at the highest dose activity, positive = activation, usual class: activators | actives 80% (n = 120)
Active calls of the source: *; ? = inconclusive; · = not tested or not shown; [ ] = remark or other dose. Unless noted, the call rests on the fitted dose curve; in most records, active means well fitted curve in the direction sought with a large enough effect; inconclusive means small, poorly fitted or top-dose-only effect, or another doubt; inactive means no such curve, though single readings can be large; an effect the other way counts as inactive or inconclusive.

SMILES	Epigenetic mod	CRE-bla Fsk	IkB signaling	HBB splicing	ERK AVP block	CHO via 24h	CHO tox 40h	CREB luc CRC
CCCN(CCC)CCNC(=O)c1cc2c(=O)n(C)c3ccccc3c2n1C	·	19%	0%	-1%	-18%	-10	-11%	13µM*
Cc1cc(C)n(-c2nc(Nc3ccccc3)nc(-n3nc(C)cc3C)n2)n1	3%	12%	0%	·	2%	-2	-7%	?
CCCN(CCC)c1nc2ccccc2n2c(C)nnc12	-1%	0%	-4%	0%	-20%	-10	-21%	10µM*
Cc1ccc(C)c(N2CCN(S(=O)(=O)c3ccc4c(c3)OCCO4)CC2)c1	0%	6%	?	·	-2%	3	-17%	13µM*
Cc1ccc(N2C(=O)[C@@H]3CSC(c4ccc(C(F)(F)F)cc4)N3C2=O)cc1 (some centres not stated)	·	·	-1%	·	·	·	·	·
CCC(Sc1nc2ccncc2[nH]1)C(=O)Nc1cc(C)ccc1C (configuration not stated)	·	·	1%	·	·	·	·	·
CC1CCc2c(sc3nc(C4CC4)nc(SCC(=O)NCc4ccco4)c23)C1 (configuration not stated)	-3%	-1%	-2%	·	-11%	3	-2%	8%
CC1CCn2c(nc3cc(C(=O)NCc4ccccc4)ccc32)C1 (configuration not stated)	·	·	2%	·	·	·	·	·
COCc1cc(=O)[nH]c(Nc2nc(C)c3ccc(C)cc3n2)n1	-1%	8%	0%	·	-3%	-6	-26%	?
